Test results from PubChem BioAssay (Tox21).
Inconclusive results are not listed. Activity calls are given as the source filed them. Unless noted, calls come from the whole dose curve; as a rule, active = well fitted curve in the direction sought with a large enough effect in the repeat runs; inconclusive = weak or mixed curves; inactive = no such curve, though single readings can be large; an effect the other way counts as inactive or inconclusive.

Legend:
[1] = qHTS assay for small molecule agonists of the p53 signaling pathway (AID 651631; calls by dose curve; note: nearly all actives have a fitted effect of over 15% in size)
How it was run: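 We treat p53RE-bla HCT-116 cells with compounds for 16 h at 37 °C, add LiveBLAzer B/G FRET substrate for 2 h at room temperature, and measure fluorescence intensity.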

[2] = qHTS assay for small molecules that induce genotoxicity in human embryonic kidney cells expressing luciferase-tagged ATAD5 (AID 651632); note: nearly all actives have a fitted effect of over 15% in size
How it was run: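 Increased luciferase signal from ATAD5-tagged reporter cells indicates DNA-damage-driven ATAD5 induction. HEK293T cells are treated for 16 hr at 37C before detection with Amplite.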

[3] = qHTS assay for small molecule agonists of the p53 signaling pathway - cell viability (AID 651633; calls by dose curve;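 note: p53RE-bla HCT reporter cells with a stable beta-lactamase p53 reporter; series mostly up to about 83 µM; nearly all actives have a fitted effect of over 30% in size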)
How it was run: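 p53RE-bla cells were treated with compound for 16 hours at 37 C. Cytotoxicity was then measured as CellTiter-Glo luminescence after 30 min at room temperature.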

[4] = qHTS assay for small molecules that induce genotoxicity in human embryonic kidney cells expressing luciferase-tagged ATAD5 - cell viability (AID 651634; calls by dose curve; note: nearly all actives have a fitted effect of over 25% in size)
How it was run: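 Cytotoxicity counterscreen in HEK293T cells bearing an ATAD5-luciferase reporter: live-cell protease activity measured by CellTiter-Fluor fluorescence after 15.5 hr compound exposure.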

[5] = qHTS assay for small molecule disruptors of the mitochondrial membrane potential - cell viability (AID 720634; calls by dose curve;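 note: human HepG2 liver cancer cells; series mostly up to about 83 µM; nearly all actives have a fitted effect of over 20% in size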)
How it was run: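 After overnight attachment at 37 C, HepG2 cells received compound or DMSO vehicle for 1 hr. Viability is then taken from ATP-driven luminescence following a 30 min room-temperature CellTiter-Glo step.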

[6] = qHTS assay for small molecule disruptors of the mitochondrial membrane potential (AID 720635)
How it was run: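 HepG2 cells exposed to compound 1 hr at 37C, then Mito-MPS dye 30 min. Ratio read of aggregate (540/590 nm) versus monomer (490/535 nm) fluorescence.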

[7] = qHTS assay to test for compound auto fluorescence at 590 nm (red) in HepG2 cells (AID 720674)
How it was run: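 Fluorescence at 590 nm emission following 540 nm excitation was recorded from HepG2 wells one hour after compound transfer, with DMSO-only wells as vehicle and Rose Bengal sodium equivalency as the scale.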

[8] = qHTS assay to test for compound auto fluorescence at 535 nm (green) in HepG2 cells (AID 720675)
[9] = qHTS assay to test for compound auto fluorescence at 460 nm (blue) in HEK293 cells (AID 720678)
How it was run: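 HEK293 cells (2,000 per well, medium with 10% dialyzed FBS) attached for 4-5 hr at 37C, then received compound and stood overnight at 37C, 5% CO2. Blue fluorescence was read at Ex/Em 405/460 nm and expressed relative to triamterene.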

[10] = qHTS assay to test for compound auto fluorescence at 590 nm (red) in HEK293 cells (AID 720679)
How it was run: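 HEK293 cells (2,000/well, medium with 10% dialyzed FBS) attached for 4-5 hr at 37C, received 23 nL compound and were incubated overnight at 37C, 5% CO2. Red fluorescence was then read at 540/590nm Ex/Em, referenced to Rose Bengal sodium.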

[11] = qHTS assay to test for compound auto fluorescence at 535 nm (green) in HEK293 cells (AID 720680)
[12] = qHTS assay to test for compound auto fluorescence at 460 nm (blue) in HEK293 cell free culture (AID 720681)
How it was run: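 Compounds were added to cell-free DMEM with 10% FBS and fluorescence read directly. The blue channel used 405 nm excitation and 460 nm emission, with triamterene as the reference fluorophore.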

[13] = qHTS assay to test for compound auto fluorescence at 535 nm (green) in HEK293 cell free culture (AID 720682)
How it was run: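 Green-channel intensity (Ex/Em 485/535 nm) was recorded from compound-treated wells containing only DMEM with 10% FBS. Fluorescein provided the equivalency standard.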

[14] = qHTS assay to test for compound auto fluorescence at 590 nm (red) in HEK293 cell free culture (AID 720683)
How it was run: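 Cell-free wells of DMEM with 10% FBS received compound, and intrinsic fluorescence was read at excitation/emission 540/590 nm. Values expressed as equivalence to Rose Bengal sodium.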

[15] = qHTS assay to test for compound auto fluorescence at 590 nm (red) in HepG2 cell free culture (AID 720684)
How it was run: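 Compounds are added to culture medium (MEM, 10% FBS) lacking cells, then fluorescence is read at excitation 540 nm, emission 590 nm, with Rose Bengal sodium as the equivalency standard.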

[16] = qHTS assay to test for compound auto fluorescence at 460 nm (blue) in HepG2 cell free culture (AID 720685)
How it was run: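 Compound (23 nL) or DMSO pinned into cell-free MEM with 10% FBS; blue fluorescence read at 405/460 nm excitation/emission, expressed as auto-fluorescence equivalency to triamterene.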

[17] = qHTS assay to test for compound auto fluorescence at 535 nm (green) in HepG2 cell free culture (AID 720686)
[18] = qHTS assay to test for compound auto fluorescence at 460 nm (blue) in HepG2 cells (AID 720687)
How it was run: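 HepG2 cells in MEM with 10% FBS, attached overnight at 37 C, were exposed to compound or DMSO for 1 hr at 37 C, 5% CO2. Blue fluorescence was read at 405/460 nm, with triamterene as reference fluorophore.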

[19] = molecular target: Glucocorticoid receptor (Homo sapiens) (UniProt P04150); assay: qHTS assay to identify small molecule agonists of the glucocorticoid receptor (GR) signaling pathway (AID 720691; active = well fitted activation curve with a large enough effect in the signal ratio in the repeat runs, not every such curve was filed as active; the % refers to the signal ratio)
Glucocorticoid receptor (Homo sapiens), sequence (P04150 whole entry, looked up): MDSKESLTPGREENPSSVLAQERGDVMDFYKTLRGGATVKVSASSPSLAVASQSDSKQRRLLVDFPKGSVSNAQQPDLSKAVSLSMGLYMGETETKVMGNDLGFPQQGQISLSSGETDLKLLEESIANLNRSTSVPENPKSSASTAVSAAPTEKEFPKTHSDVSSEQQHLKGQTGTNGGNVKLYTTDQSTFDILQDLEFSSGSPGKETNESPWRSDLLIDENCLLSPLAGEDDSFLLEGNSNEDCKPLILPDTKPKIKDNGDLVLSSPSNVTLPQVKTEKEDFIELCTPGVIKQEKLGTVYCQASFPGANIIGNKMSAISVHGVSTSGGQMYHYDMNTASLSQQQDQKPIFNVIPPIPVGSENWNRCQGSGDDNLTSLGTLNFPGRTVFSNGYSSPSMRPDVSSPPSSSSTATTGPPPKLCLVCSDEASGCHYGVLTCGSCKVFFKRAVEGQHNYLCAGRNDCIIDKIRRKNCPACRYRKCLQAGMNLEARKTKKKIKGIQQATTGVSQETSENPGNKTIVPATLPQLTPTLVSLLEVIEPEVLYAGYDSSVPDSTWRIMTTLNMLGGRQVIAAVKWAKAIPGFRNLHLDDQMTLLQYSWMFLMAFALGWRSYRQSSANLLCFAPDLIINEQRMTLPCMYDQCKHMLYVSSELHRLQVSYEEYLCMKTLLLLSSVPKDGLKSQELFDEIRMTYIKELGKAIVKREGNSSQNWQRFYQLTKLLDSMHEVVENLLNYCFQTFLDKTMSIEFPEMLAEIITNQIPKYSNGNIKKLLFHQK
How it was run: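 Agonist mode in a HeLa line carrying a GRE-controlled beta-lactamase reporter. Compounds act for 18 h at 37 C before a 2 h room-temperature FRET substrate step and fluorescence reading.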

[20] = molecular target: Glucocorticoid receptor (Homo sapiens) (UniProt P04150); assay: qHTS assay to identify small molecule antagonists of the glucocorticoid receptor (GR) signaling pathway (AID 720692; active = well fitted inhibition curve with a large enough effect in the signal ratio in the repeat runs, not every such curve was filed as active; the % refers to the signal ratio)
How it was run: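 Cells plated, rested 4 h at 37 C/5% CO2; compounds in DMSO pin-transferred; dexamethasone added to 5 nM final; 18 h at 37 C; B/G FRET substrate added, 2 h room temperature; fluorescence measured.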

Measured: Potency

C=CCN1CCc2nc(N)sc2CC1
inactive: all assays above

CC(C)c1cc(C(C)C)cc(C(C)C)c1
inactive: all assays above

CC(O)C(CO)C(C)O (stereo not drawn)
not listed: [19]
inactive: all other assays above

C=CCn1cc[n+](C)c1
not listed: [7]
inactive: all other assays above

CCCCC(CC)COC(=O)CC#N (stereo not drawn)
not listed: [12] | [19] | [20]
inactive: all other assays above

Cc1ccc(NC(N)=O)cc1
not listed: [17] | [19] | [20]
inactive: all other assays above

C/C=C(\C)C(=O)OC/C=C(\C)CCC=C(C)C
not listed: [7]
inactive: all other assays above

CC1(C)C(=O)C(C)(C)C1=O
not listed: [12] | [19] | [20]
inactive: all other assays above

CCOCCOCCOC(C)=O
inactive: all assays above

CSC(=O)c1cccc2nnsc12
not listed: [11] | [19]
inactive: all other assays above

COCCCOc1cc(C[C@@H](C[C@H](N)[C@@H](O)C[C@H](C(=O)NCC(C)(C)C(N)=O)C(C)C)C(C)C)ccc1OC
not listed: [9]
inactive: all other assays above

O=C(O)COc1ccc2ccccc2c1
not listed: [17]
inactive: all other assays above

CC(C)CC(O)Cc1ccccc1 (stereo not drawn)
not listed: [20]
inactive: all other assays above
